AMPAR-TARP mod: modulates AMPAR-stargazin complexes; O88602+P19491; HEK293 GluA2+stargazin, membrane potential dye (FDSS), glutamate EC50; hits were called plate by plate, in both directions; calls only at 30 µM; 40,000 compounds, 3.5% hits;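 active = any of four per-well response measures lying three or more SD from its plate-wide compound average, in either direction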
GIRK2 act: Activates human GIRK2-containing potassium channels | P48051 | HEK293 GIRK2/NPY4 cells, thallium flux fluorescence | activation (% efficacy), % for hits at 37.5 µM | 34,000 tested, under 10 active | AID 1259324;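 active = primary screen hit, no activity in plain HEK293 cells, and in GIRK2-only cells above 5% efficacy rising with concentration; inactive = the rest, including fluorescent compounds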;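 also: efficacy is normalized control-subtracted fluorescence 15 s after thallium addition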
Target sequence (P48051 whole entry, looked up): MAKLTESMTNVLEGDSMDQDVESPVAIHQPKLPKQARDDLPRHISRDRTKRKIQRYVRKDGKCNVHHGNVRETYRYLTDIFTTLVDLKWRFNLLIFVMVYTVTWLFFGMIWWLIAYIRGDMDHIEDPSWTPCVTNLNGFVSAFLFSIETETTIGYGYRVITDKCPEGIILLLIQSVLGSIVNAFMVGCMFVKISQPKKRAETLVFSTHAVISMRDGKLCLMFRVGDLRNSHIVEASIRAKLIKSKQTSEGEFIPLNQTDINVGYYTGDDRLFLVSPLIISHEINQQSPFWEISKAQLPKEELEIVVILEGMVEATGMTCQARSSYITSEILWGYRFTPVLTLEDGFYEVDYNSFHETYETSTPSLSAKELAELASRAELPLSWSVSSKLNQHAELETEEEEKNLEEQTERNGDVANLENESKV
Of the large screens only hits and unclear results are named; the others gave an inactive call. This excerpt belongs to a sample that is enriched for hits.

COc1ccccc1CNC(=O)C(=O)NCc1cccs1	none
Cn1c(C(F)(F)F)nn(CCNC(=O)C2(c3ccc(Cl)cc3)CCCC2)c1=O	none
O=C(CSCc1ccccc1)Nc1cc(-c2cccs2)nn1CCO	none
COc1ccc(CCn2c(C)nc3c(c(=O)c4ccccc4n3C)c2=O)cc1OC	none (no result: GIRK2 act)
CCN(C1CCCCC1)S(=O)(=O)c1ccc(C(=O)Nc2ncnc3sccc23)cc1	AMPAR-TARP mod active
CN(CCCC(N)=O)S(=O)(=O)c1ccc2c(c1)C(=O)c1ccccc1C2=O	AMPAR-TARP mod active (no result: GIRK2 act)
COc1ccccc1-n1nnc(C(=O)Nc2ccc(-n3nncc3C)cc2)c1C	none
CC1CC(C)CN(S(=O)(=O)c2c(F)cccc2F)C1 (centres undefined)	AMPAR-TARP mod active (no result: GIRK2 act)
Cc1cc(N2CC(C)OC(C)C2)nc2ccccc12 (centres undefined)	AMPAR-TARP mod active (no result: GIRK2 act)
O=C(Cc1cc(-c2cccs2)on1)Nc1ccc(Nc2ccccc2)cc1	none (no result: AMPAR-TARP mod)
CCc1ccc(S(=O)(=O)Nc2ccc(Nc3cc(-n4ccnc4)nc(C)n3)cc2)cc1	none
CCc1nc2sc(C(c3ccccc3F)N3CCCC3)c(O)n2n1 (centres undefined)	none
CCc1cccc2sc(N3CCN(C(=O)CS(=O)(=O)Cc4ccccc4)CC3)nc12	none
COc1ccc(CCNC(=O)C(=O)c2cn(CC(=O)N3CCOCC3)c3ccccc23)cc1	AMPAR-TARP mod active (no result: GIRK2 act)
O=C(NCCOc1ccc2nnc(-c3ccccc3)n2n1)C1CCCC1	none
CC(C)(C)n1ncc2c(=O)n(NC(=O)c3ccccc3[N+](=O)[O-])cnc21	none
O=C(NCC(c1cccc2ccccc12)N1CCOCC1)c1ccc(Br)cc1 (centres undefined)	AMPAR-TARP mod active
COc1ccc(S(=O)(=O)N2CCN=C2SCc2ccccc2C)cc1	none (no result: GIRK2 act)
NC(=O)c1ccccc1NC(=O)CN1C(=O)c2ccccc2S1(=O)=O	none
COc1ccc(S(=O)(=O)N2CCCc3cc(NC(=O)Nc4ccc(C)cc4)ccc32)cc1	none (no result: GIRK2 act)
Cc1c(NS(=O)(=O)c2cccc(S(C)(=O)=O)c2)c(=O)n(-c2ccccc2)n1C	none (no result: AMPAR-TARP mod)
O=C(NCCc1ccccc1)NCC1CCN(C(=O)COc2ccccc2)CC1	none
CC(C)(C)c1cc(NC(=O)Cc2ccccc2Cl)n(CCO)n1	none
Cc1cc(C)c2c(n1)nn1c(NCc3ccccn3)cc(C)nc21	none
O=C1CC(c2nc3ccccc3n2Cc2c(F)cccc2Cl)CN1Cc1ccccc1 (centres undefined)	AMPAR-TARP mod active (no result: GIRK2 act)
CCn1nc(C(=O)Nc2nnc(-c3ccc(OC)cc3)o2)cc1C	none (no result: AMPAR-TARP mod)
COc1ccc(N2CC(C)Cn3c2nc2c3c(=O)n(Cc3cccc(C)c3)c(=O)n2C)c(OC)c1 (centres undefined)	none (no result: GIRK2 act)
COc1ccc(C(CNC(=O)c2cccc([N+](=O)[O-])c2C)N2CCOCC2)cc1 (centres undefined)	AMPAR-TARP mod active (no result: GIRK2 act)
COc1ccc(Nc2cc(C)nc(-n3cc([N+](=O)[O-])cn3)n2)cc1Cl	AMPAR-TARP mod active
Cc1cc(C)c(C)c(Cn2c(CN(C)C(=O)c3ccco3)nc3ccccc32)c1C	none (no result: AMPAR-TARP mod)
COc1ccc(S(=O)(=O)N2CCCCC2CC(=O)NCc2ccccc2Cl)cc1 (centres undefined)	AMPAR-TARP mod active (no result: GIRK2 act)
CCCC(=O)N(CCN1CCOCC1)c1nc2c(OC)ccc(OC)c2s1	AMPAR-TARP mod active (no result: GIRK2 act)
O=c1nc(SCc2cccc([N+](=O)[O-])c2)c2c(n1CCCO)CCC2	none
COc1ccc(C(=O)Nc2nnc(-c3cc(OC)c(OC)c(OC)c3)o2)cc1	none (no result: GIRK2 act)
O=C(Nc1nnc(CS(=O)(=O)c2ccccc2)o1)c1ccc(F)cc1	none
COc1cc([N+](=O)[O-])ccc1NC(=O)c1ccc(=O)n(Cc2cccc([N+](=O)[O-])c2)c1	AMPAR-TARP mod active
Cc1cc(C)cc(-n2ccnc(SCC(=O)c3ccc(F)cc3)c2=O)c1	none (no result: GIRK2 act)
CSc1ccccc1CN1CCC(CNC(=O)COc2ccccc2F)CC1	none
COC(=O)c1ccsc1NC(=O)CC1Nc2cc(C)c(C)cc2NC1=O (centres undefined)	AMPAR-TARP mod active
CC(C)c1ccc(Cc2nnc(N3CCOCC3)[nH]c2=O)cc1	none
Cc1cccc(-c2c(NC(=O)c3ccco3)sc3ccccc3c2=O)c1	none
CNC(=O)c1ccsc1NC(=O)C1CCCCN1S(C)(=O)=O (centres undefined)	none
CC(C)Oc1ccc(C(=O)Nc2ccc3ncsc3c2)cc1	none
COc1ccc2nc(-c3cccc(NC(=O)c4ccc(C(F)(F)F)cc4)c3)cn2n1	none
O=C(/C=C/c1ccccc1Cl)N1CCC(Cn2cnc3ccccc32)CC1	none
O=C(CC1CCCCN1S(=O)(=O)c1ccccc1)NCCC1=CCCCC1 (centres undefined)	AMPAR-TARP mod active
CC(C)(C)OC(=O)N1CCCC(O)(C(=O)O)C1 (centres undefined)	none
Cc1nn(C2CCS(=O)(=O)C2)c2nc(-c3ccccc3)cc(C(=O)N3CCOCC3)c12 (centres undefined)	none (no result: AMPAR-TARP mod)
COc1ccccc1-c1csc(/C(C#N)=C2\C=CC=CN2C)n1	AMPAR-TARP mod active
CCOC(=O)c1sc(NC(=O)c2ccncc2)c(C(=O)OCC)c1C	AMPAR-TARP mod active (no result: GIRK2 act)
CS(=O)(=O)N1CCCCC1C(=O)N(Cc1ccccc1)Cc1ccccc1 (centres undefined)	AMPAR-TARP mod active
COc1ccc(OC)c(S(=O)(=O)Nc2ccc3c(c2)N(C(=O)C(C)(C)C)CC3)c1	none
Cc1ccc(Nc2cc(C)nc(N3CCN(C(=O)c4ccc5c(c4)OCO5)CC3)n2)cc1	none (no result: GIRK2 act)
COCCn1c(-c2ccc(F)cc2)nc2c(c(=O)c3ccccc3n2C)c1=O	none (no result: GIRK2 act)
Cc1nn(C2CCS(=O)(=O)C2)c2nc(-c3ccco3)cc(C(=O)Nc3ccc(F)c(F)c3)c12 (centres undefined)	none
Cc1cnc2c(c1SCCN1CCCCC1)c(=O)n(C)c(=O)n2C	AMPAR-TARP mod active
CCCCn1c(-c2ccc([N+](=O)[O-])cc2)nc2c(c(=O)c3ccccc3n2C)c1=O	AMPAR-TARP mod active (no result: GIRK2 act)
CCN1CCN(c2nc(C)c([N+](=O)[O-])c(NC3CCCCC3)n2)CC1	none
Cn1c(-c2ccccn2)nn(CCNC(=O)C2(c3ccc(Cl)cc3)CCCC2)c1=O	AMPAR-TARP mod active
COCCNC(=O)c1cc(-c2ccccc2)nc2c1c(C)nn2C1CCS(=O)(=O)C1 (centres undefined)	none (no result: AMPAR-TARP mod)
O=C(CCCCn1c(=O)c2ccccc2n(CC(=O)NC2CCCCC2)c1=O)NC1CCCCC1	AMPAR-TARP mod active
COc1ccc(Br)cc1S(=O)(=O)Nc1cc(Cl)ccc1O	AMPAR-TARP mod active
Cc1nc2c(c(=O)c3ccccc3n2C)c(=O)n1-c1ccccc1	none (no result: GIRK2 act)
Cc1nnc(NC(=O)Cc2csc(Nc3ccccc3)n2)s1	AMPAR-TARP mod active
Cc1ccc(C)c(N2C(=O)N(Cc3ccccc3F)C3CS(=O)(=O)CC32)c1 (centres undefined)	AMPAR-TARP mod active
COc1ccc(S(=O)(=O)NCCOc2ccc(-c3ccc(F)cc3)nn2)cc1F	AMPAR-TARP mod active
NC(=O)CSc1nc(-c2ccccc2)c(NC(=O)CC2CCCC2)s1	AMPAR-TARP mod active
CCOc1ccc2ccccc2c1C(=O)NCC(c1ccc(F)cc1)N1CCOCC1 (centres undefined)	AMPAR-TARP mod active (no result: GIRK2 act)
CC(CCc1ccccc1)NC(=O)Cc1cc(-c2cccs2)on1 (centres undefined)	none

Screens: PubChem BioAssay, several laboratories
